Measurements as given in PubChem BioAssay (Tox21).
Records with an inconclusive call do not appear. Entries that show only a call come without a potency. The source made the active and inactive calls. The call rests on the fitted dose curve; in most records, active means well fitted cell-killing curve with a large enough effect in the repeat runs; inconclusive means weak or mixed curves, or effect the other way; inactive means flat fitted curve, though single readings scatter.

Assay: qHTS assay to identify small molecule antagonists of the constitutive androstane receptor (CAR) signaling pathway - cell viability counter screen (AID 1224837); further: nearly all actives have a fitted effect of over 45% in size
Details: HepG2-CYP2B6-hCAR viability, CellTiter-Fluor, 23 h, co-treated with 50 nM CITCO; series mostly up to 92.4 µM
Description: National Center for Advancing Translational Sciences [NCATS]
NIH Chemical Genomics Center [NCGC]
U.S. Environmental Protection Agency [EPA]
National Institutes of Environmental Health Sciences [NIEHS]
National Toxicology Program [NTP]
U.S. Food and Drug Administration [FDA]
The constitutive androstane receptor (CAR) is a nuclear receptor which regulates multiple drug metabolizing enzymes (DMEs) and transporters. Activating CAR will generally increase the transcription and subsequent translation of CYP2B6 and CYP3A4. These two DMEs represent about 50% of the drug metabolizing potential in the body. When CAR is deactivated, the metabolizing potential in the body will decrease, subsequently increasing the toxicity in the body or lowering the therapeutic potential of a pro-drug. Recently, there have also been studies performed indicating CARs role in energy metabolism and cancer therapy. Therefore, inhibiting CARs activity could have a potential effect on diabetes and cancer. Identifying environmental toxins and compounds which modulate CAR, through the use of the Tox21 10K compound collection, will be an important step in determining the toxicity and potential therapeutic effects these factors will have on the human body. To differentiate true CAR antagonists from cytotoxic substances, the assay is multiplexed with a cell viability assay.
Tox21 Assay Protocol Summary:
A double-stable (hCAR and CYP2B6-2.2kb) transfected cell line, derived from human hepatoma (HepG2) cells, was utilized for the duration of the quantitative high-throughput screens. The HepG2-CYP2B6-hCAR cells were dispensed at 2500 cells/4 uL/well in 1536-well white solid bottom plates using a Multidrop Combi. After the assay plates were incubated at 37 C/5% CO2 for 4 hrs, 23 nL of compounds at 15 concentrations (from 5-48 columns) or positive control (from 1 to 4 columns) were transferred to the assay plates using a Pintool station. One uL of CITCO (final concentration = 50 nM) was added, using a Flying Reagent Dispenser, inside each well. After a 23 hr incubation period at 37 C/5% CO2, 1 uL of CellTiter-Fluor reagent was added into each well of the assay plates using a Flying Reagent Dispenser. The fluorescence intensity in the plates was then measured using a ViewLux plate reader.

| Structure (SMILES) | Potency |
| --- | --- |
| CN1CCN(c2c(F)cc3c(=O)c(C(=O)O)cn(CCF)c3c2F)CC1 | inactive |
| CN(C)CC[C@@H](c1ccc(Cl)cc1)c1ccccn1 | inactive |
| OCCN(CCO)c1ccccc1 | inactive |
| FC(F)(F)C(Cl)(Cl)Cl | inactive |
| CC(C)(C)c1cccc(O)c1 | inactive |
| CCNCCO | inactive |
| Cc1ccc(C(C)C)cc1O | inactive |
| CCCCCCCCOC(=O)CCCCCCCCC(=O)OCCCCCCCC | inactive |
| N#CSCC(=O)O | inactive |
| COc1nc(C)nc(NC(=O)NS(=O)(=O)c2ccccc2OCCCl)n1 | inactive |
| Cc1ccsc1C(=CCCN1CCC[C@@H](C(=O)O)C1)c1sccc1C | inactive |
| O=C(O)c1cccc(Cl)c1Cl | inactive |
| CCCCNc1cc(C(=O)O)cc(S(N)(=O)=O)c1Oc1ccccc1 | inactive |
| O=C1CCCCC1C1CCCCC1 (stereo not given) | inactive |
| C=CCCC=C | inactive |
| Clc1cccc(-c2cc(Cl)cc(Cl)c2)c1 | inactive |
| CC(CNC1CCCCC1)OC(=O)c1ccccc1 (stereo not given) | inactive |
| CC(=O)Oc1cc(C(C)C)c(OCCN(C)C)cc1C | inactive |
| CC(C)NCC(O)COc1ccc(CCOCC2CC2)cc1 (stereo not given) | inactive |
| CC(C)(C)c1ccc(OC(=O)c2ccccc2O)cc1 | inactive |

| Structure (SMILES) | Potency |
| --- | --- |
| O=Cc1ccc(O)c(O)c1O | inactive |
| CCCc1c2oc(C(=O)O)cc(=O)c2cc2c(=O)cc(C(=O)O)n(CC)c12 | inactive |
| NC(=O)NS(=O)(=O)c1ccc(Cl)cc1 | inactive |
| CCN(CC)CCOc1ccc(Cc2ccccc2)cc1 | inactive |
| CCC(=O)c1ccc2c(c1)N(CCCN(C)C)c1ccccc1S2 | inactive |
| CCCNC(C)C(=O)Nc1c(C)csc1C(=O)OC (stereo not given) | inactive |
| CCCCCCn1c(=O)c2c(ncn2C)n(C)c1=O | inactive |
| CCc1cc(Cl)c(OC)c(C(=O)NC[C@@H]2CCCN2CC)c1O | inactive |
| OCC(CBr)(CBr)CBr | inactive |
| CCCS(=O)c1ccc2nc(NC(=O)OC)[nH]c2c1 (stereo not given) | inactive |
| CCCCCCCCCC#N | inactive |
| O=S(=O)(O)C(F)(F)F | inactive |
| CN1CCN(N)CC1 | inactive |
| CCOC(=O)C(Br)c1ccccc1 (stereo not given) | inactive |
| CN1CCN(C2=Nc3cc(F)ccc3Cc3ccccc32)CC1 | inactive |
| CC1(O)CSC(C)(O)CS1 (stereo not given) | inactive |
| O=C1CCC(C2CCCCC2)CC1 | inactive |
| NC(=O)Cc1cccc(C(=O)c2ccccc2)c1N | inactive |
| CN1C(=O)CC(c2ccccc2)C1=O (stereo not given) | inactive |
| CC(C)(C)C1CCCCC1=O (stereo not given) | inactive |
